From PubChem BioAssay (NCATS)
“And” between values parts separate entries of the source, which are not always exact repeats. Equal values may be shown once. Records with an inconclusive call do not appear. A call without a number means that no potency is given here. Where a structure was tested more than once in an assay, its records may differ in their call. The source made the active and inactive calls. Unless noted, calls follow the shape of the dose curve; as a rule, active = well fitted curve in the direction sought with a large enough effect; inconclusive = small, poorly fitted or top-dose-only effect, or another doubt; inactive = no such curve, though single readings can be large; an effect the other way counts as inactive or inconclusive.

How the values were obtained:
[1] = biological target: Cellular tumor antigen p53 (Homo sapiens) (UniProt P04637); experiment: Primary qHTS for small molecule compounds that upregulate eGFP-tagged delta133p53alpha (in N-terminal) cells. (AID 2060322); details: NCI-H358 eGFP-delta133p53alpha fluorescence, 24 h; activation: stronger effect = higher value; also: nearly all actives have a fitted effect of over 75% in size; also: potency is read from the fitted curve at half-maximal effect;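 as to activation: cells pre-induced with doxycycline then dosed without doxycycline; series mostly up to about 56 µM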
Procedure, shortened: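 NCI-H358 cells pre-induced 24 h with 10 ng/ml doxycycline for eGFP-delta133p53alpha, plated dox-free and exposed 24 h at 37C to titrated compounds. Fixed, Hoechst-stained; gated GFP peak intensity by laser scanning cytometry, normalized to DMSO (0%) and 57.5 uM 5-azacytidine (100%).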

[2] = biological target: Cellular tumor antigen p53 (Homo sapiens) (UniProt P04637); experiment: Primary qHTS for small molecule compounds that upregulate eGFP-tagged delta133p53alpha (in C-terminal) cells. (AID 2060324); also: potency is read from the fitted curve at half-maximal effect
Procedure, shortened: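 Readout: filtered GFP peak intensity of gated cells (laser scanning cytometer), normalized plate-wise to intraplate controls, DMSO wells = 0% activity. Cells: NCI-H358 D133p53a-eGFP, dox 100 ng/ml 24 h beforehand, then compound 24 h, 37 °C.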

[3] = biological target: Aldehyde dehydrogenase, mitochondrial (Homo sapiens) (UniProt P05091); experiment: qHTS for Inhibitors of the Aldehyde Dehydrogenase Family (ALDH2) Validation screens (AID 2061302; active = well fitted inhibition curve with a large enough effect; title and protocol of this record describe different tests; also: potency is read from the fitted curve at half-maximal effect)
[4] = biological target: Aldehyde dehydrogenase 1A1 (Homo sapiens) (UniProt P00352); experiment: qHTS for Inhibitors of the Aldehyde Dehydrogenase Family (ALDH1A1) Confirmatory screens (AID 2061316); also: potency is read from the fitted curve at half-maximal effect; nearly all actives have a fitted effect of over 65% in size
[5] = biological target: Retinaldehyde dehydrogenase 3 (Homo sapiens) (UniProt P47895); experiment: qHTS for Inhibitors of the Aldehyde Dehydrogenase Family (ALDH1A3) Validation screen (AID 2061312); also: nearly all actives have a fitted effect of over 45% in size; also: potency is read from the fitted curve at half-maximal effect
[6] = BET inhibitor-based combinations targeting novel dependencies in MECOM-rearranged (r) AML: SET-2 cell line (AID 2202231); details: SET-2 AML cells viability, CellTiter-Glo luminescence, 48 h; viability: stronger effect = lower value, series mostly up to about 46 µM; also: nearly all actives have a fitted effect of over 35% in size
Procedure, shortened: (§1)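 Viability of cells (500 per well) is scored by luminescent CellTiter-Glo at 48 hr post-dosing. Eleven-point titrations are normalized to DMSO and empty controls and reduced to AUC values.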

[7] = BET inhibitor-based combinations targeting novel dependencies in MECOM-rearranged (r) AML: MV-4-11 cell line (AID 2202233); also: nearly all actives have a fitted effect of over 45% in size; also: potency is read from the fitted curve at half-maximal effect
Procedure, shortened: (§2)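 Using pin-tool transfer, drugs were added in 11 doses to cells (500/well), incubated 48 hr, and assessed with CellTiter-Glo. Z-AUC is a mean-centring transformation applied separately to each screened line.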

[8] = BET inhibitor-based combinations targeting novel dependencies in MECOM-rearranged (r) AML: UCSD-AML1 cell line (AID 2202235); also: nearly all actives have a fitted effect of over 40% in size; also: potency is read from the fitted curve at half-maximal effect
Procedure, shortened: as §2

[9] = BET inhibitor-based combinations targeting novel dependencies in MECOM-rearranged (r) AML: AML-194 cell line (AID 2202237; also: nearly all actives have a fitted effect of over 40% in size)
Procedure, shortened: as §1

[10] = qHTS for Inhibitors of the Aldehyde Dehydrogenase Family (ALDH1A2, ALDH1A3, ALDH2, ALDH3A1) (AID 2061307); also: nearly all actives have a fitted effect of over 50% in size; as to potency: test system not described further here; potency is read from the fitted curve at half-maximal effect
[11] = biological target: Retinal dehydrogenase 2 (Homo sapiens) (UniProt O94788); experiment: qHTS for Inhibitors of the Aldehyde Dehydrogenase Family (ALDH1A2) Confirmation screens (AID 2061314); also: nearly all actives have a fitted effect of over 65% in size; also: potency is read from the fitted curve at half-maximal effect
[12] = biological target: Aldehyde dehydrogenase, mitochondrial (Homo sapiens) (UniProt P05091); experiment: qHTS for Inhibitors of the Aldehyde Dehydrogenase Family (ALDH2) Primary screen (AID 2061308); also: nearly all actives have a fitted effect of over 55% in size
[13] = biological target: Retinaldehyde dehydrogenase 3 (Homo sapiens) (UniProt P47895); experiment: qHTS for Inhibitors of the Aldehyde Dehydrogenase Family (ALDH1A3) Primary screen (AID 2061315)
[14] = BET inhibitor-based combinations targeting novel dependencies in MECOM-rearranged (r) AML: OCI-AML3 cell line (AID 2202232); details: Potency: OCI-AML3 viability; also: series mostly up to about 46 µM; nearly all actives have a fitted effect of over 35% in size
Procedure, shortened: as §1

[15] = BET inhibitor-based combinations targeting novel dependencies in MECOM-rearranged (r) AML: HNT-34 cell line (AID 2202234); also: nearly all actives have a fitted effect of over 35% in size
Procedure, shortened: as §2

[16] = biological target: Aldehyde dehydrogenase, mitochondrial (Homo sapiens) (UniProt P05091); experiment: qHTS for Inhibitors of the Aldehyde Dehydrogenase Family (ALDH2) Confirmatory screens (AID 2061303; active = well fitted inhibition curve with a large enough effect; title and protocol of this record describe different tests; also: nearly all actives have a fitted effect of over 45% in size; also: potency is read from the fitted curve at half-maximal effect)
[17] = biological target: Retinaldehyde dehydrogenase 3 (Homo sapiens) (UniProt P47895); experiment: qHTS for Inhibitors of the Aldehyde Dehydrogenase Family (ALDH1A3) Confirmatory screens (AID 2061311); also: nearly all actives have a fitted effect of over 60% in size; also: potency is read from the fitted curve at half-maximal effect

Cellular tumor antigen p53 (Homo sapiens), sequence (P04637 whole entry, looked up): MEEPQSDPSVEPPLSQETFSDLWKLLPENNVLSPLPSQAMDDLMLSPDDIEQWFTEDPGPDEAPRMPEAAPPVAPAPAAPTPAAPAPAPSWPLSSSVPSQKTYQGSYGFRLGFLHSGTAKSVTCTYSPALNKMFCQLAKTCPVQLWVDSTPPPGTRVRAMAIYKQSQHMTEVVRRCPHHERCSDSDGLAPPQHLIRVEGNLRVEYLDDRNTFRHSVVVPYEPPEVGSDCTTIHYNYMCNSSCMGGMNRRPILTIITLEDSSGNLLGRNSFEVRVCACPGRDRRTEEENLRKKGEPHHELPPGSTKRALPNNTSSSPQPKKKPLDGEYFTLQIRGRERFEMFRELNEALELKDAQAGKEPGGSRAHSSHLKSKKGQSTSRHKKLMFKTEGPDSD

SMILES: C[C@]12Cc3cn4c(nc3C=C1CCC1C2CC[C@@]2(C)[C@H]1CC[C@@]2(O)C#N)nc1ccccc14 (stereo partly drawn)
- activation [1]: -9.64% (inactive)
- Potency [2]: 30.1 µM (active)
- Potency [3]: inactive
- Potency [4]: 12.7 µM (active)

SMILES: COc1ccc2c(c1OC)C(=O)O[C@H]2[C@@H]1c2cc3c(cc2CCN1C)OCO3
- activation [1]: 9.21% (inactive) and -17.4% (inactive)
- Potency [2]: inactive
- Potency [3]: inactive
- Potency [5]: inactive

SMILES: CN1C2CCC1CC(OC(c1ccccc1)c1ccccc1N)C2 (stereo not drawn)
- activation [1]: -67.5% (inactive)
- Potency [2]: inactive
- Potency [3]: inactive
- Potency [5]: inactive

SMILES: CCCN(CCC)C1CCc2ccc(O)cc2C1 (stereo not drawn)
- activation [1]: -10.8% (inactive)
- Potency [2]: inactive
- Potency [3]: inactive
- Potency [5]: inactive

SMILES: CC[C@@H](C(N)=O)N1CCCC1=O
- activation [1]: 0.54% (inactive)
- Potency [2]: inactive
- Potency [3]: inactive
- Potency [5]: inactive
- viability [6]: 108% (inactive)
- Potency [7]: inactive
- Potency [8]: inactive
- Potency [9]: inactive

SMILES: CCCN1CCC[C@@H]2Cc3[nH]ncc3C[C@H]21
- activation [1]: -5.86% (inactive) and -11.2% (inactive) and 2.09% (inactive)
- Potency [2]: inactive
- Potency [3]: inactive
- Potency [5]: inactive

SMILES: Nc1ccc(CCN2CCN(c3cccc(C(F)(F)F)c3)CC2)cc1
- activation [1]: -62.8% (inactive)
- Potency [2]: inactive
- Potency [3]: inactive
- Potency [5]: inactive

SMILES: C[C@]12CCC3C(CC[C@H]4C[C@H](O)CC[C@]34C)C1CC[C@@H]2C(=O)CO (stereo partly drawn)
- activation [1]: -8.4% (inactive)
- Potency [3]: inactive
- Potency [5]: inactive

SMILES: Nc1cc2c(ncn2CCOCP(=O)(O)O)c(=O)[nH]1
- activation [1]: -41.7% (inactive)
- Potency [3]: inactive

SMILES: NNC(=O)c1ccc(O)cc1
- activation [1]: -20.3% (inactive)
- Potency [3]: inactive
- Potency [10]: 8.96 µM (active)
- Potency [5]: inactive

SMILES: C[N+]1(C)CCOC(O)(c2ccc(-c3ccc(C4(O)C[N+](C)(C)CCO4)cc3)cc2)C1 (stereo not drawn)
- activation [1]: 14.5% (inactive)
- Potency [3]: inactive
- Potency [10]: inactive
- Potency [11]: 12.7 µM (active)

SMILES: NCC(O)c1cc(O)c(O)cc1F (stereo not drawn)
- activation [1]: -23.1% (inactive)
- Potency [3]: inactive
- Potency [5]: inactive

SMILES: O=C(N[C@H]1CN2CCC1CC2)c1ccc(Cl)cc1
- activation [1]: 0.903% (inactive) and 6.33% (inactive) and -27.4% (inactive)
- Potency [3]: inactive
- Potency [12]: inactive
- Potency [5]: inactive
- Potency [13]: inactive
- viability [6]: 112% (inactive)
- Potency [14]: inactive
- Potency [7]: inactive
- Potency [15]: inactive
- Potency [9]: inactive

SMILES: CN(N=O)c1cc(O)ccc1O
- activation [1]: -33.2% (inactive)
- Potency [3]: 0.794 µM (active)
- Potency [16]: inactive
- Potency [10]: 2.25 µM (active)
- Potency [17]: 0.634 µM (active)
- Potency [5]: 0.282 µM (active)
- Potency [4]: 2.25 µM (active)

SMILES: CC1(C(=O)O)C2CCC(O2)C1(C)C(=O)O (stereo not drawn)
- activation [1]: -33.6% (inactive)
- Potency [3]: inactive
- Potency [5]: inactive

SMILES: C[N+](C)(C)CCOC(=O)CBr
- activation [1]: -13.1% (inactive)
- Potency [3]: inactive

SMILES: c1ccc2sc(C3(N4CCCCC4)CCCCC3)cc2c1
- activation [1]: 14.7% (inactive)
- Potency [3]: inactive
- Potency [5]: inactive

SMILES: NC(CCP(=O)(O)O)C(=O)O (stereo not drawn)
- activation [1]: -26.8% (inactive)
- Potency [3]: inactive
- Potency [5]: inactive

SMILES: CC(=O)NCCc1c[nH]c2ccccc12
- activation [1]: -24.3% (inactive)
- Potency [3]: inactive
- Potency [12]: inactive
- Potency [5]: inactive
- Potency [13]: inactive

SMILES: C[N+]1(C)CCN(c2ccccc2)CC1
- activation [1]: -0.912% (inactive)
- Potency [3]: inactive

SMILES: C#CCN[C@H](C)Cc1ccccc1
- activation [1]: 4.01% (inactive)
- Potency [3]: inactive

SMILES: O=[N+]([O-])c1ccc2nc(N3CCNCC3)ccc2c1
- activation [1]: -42.9% (inactive)
- Potency [2]: inactive
- Potency [16]: 398 nM (active) and 2.51 µM (active)
- Potency [10]: 14.1 µM (active) and 12.6 µM (active)
- Potency [17]: 10 µM (active)
- Potency [11]: 2.51 µM (active) and 6.31 µM (active)
- Potency [4]: 15.9 µM (active)

SMILES: CC(C)(C)c1o[nH]c(=O)c1CC(N)C(=O)O (stereo not drawn)
- activation [1]: -13.9% (inactive)
- Potency [3]: inactive
- Potency [5]: inactive

SMILES: N#CC(C#N)=Cc1ccc(O)c(O)c1
- activation [1]: 23.2% (inactive) and -8.42% (inactive)
- Potency [3]: inactive
- Potency [10]: inactive
- Potency [17]: 0.798 µM (active)
- Potency [4]: 20.1 µM (active)

SMILES: Cn1c(CCCC(=O)O)nc2cc(N(CCCl)CCCl)ccc21
- activation [1]: 27.7% (inactive) and 5.11% (inactive) and -16.6% (inactive)
- Potency [2]: inactive
- Potency [3]: inactive
- Potency [7]: 10.5 µM (active)
- Potency [8]: 18.6 µM (active)

SMILES: CC(C)(C)OC(=O)NC1[C@H]2CNC[C@@H]12 (stereo partly drawn)
- activation [1]: -12.9% (inactive)
- Potency [3]: inactive

SMILES: CN1C2CCC1CC(OC(=O)c1cc(Cl)cc(Cl)c1)C2 (stereo not drawn)
- activation [1]: -57.3% (inactive)
- Potency [3]: inactive
- Potency [5]: inactive

SMILES: NC(C(=O)O)c1cc(=O)[nH]o1 (stereo not drawn)
- activation [1]: -10.1% (inactive)
- Potency [3]: inactive

SMILES: CCCN1CCc2cc(O)cc3c2[C@H]1Cc1ccc(O)c(O)c1-3
- activation [1]: 23.3% (inactive)
- Potency [3]: inactive

SMILES: CCCN1CCc2cccc3c2[C@H]1Cc1ccc(O)c(O)c1-3
- activation [1]: -13.3% (inactive)
- Potency [3]: inactive
- Potency [17]: 22.5 µM (active)

SMILES: NC(=O)c1ccc(OCC(O)CN2CC=C(c3ccc(F)cc3)CC2)cc1 (stereo not drawn)
- activation [1]: 5.52% (inactive)
- Potency [3]: inactive

SMILES: NC(=O)CI
- activation [1]: 22% (inactive)
- Potency [3]: 5.01 µM (active)
- Potency [10]: 28.3 µM (active)
- Potency [17]: 6.34 µM (active)
- Potency [4]: 20.1 µM (active)

SMILES: CN[C@@H]1C[C@@H](c2ccc(Cl)c(Cl)c2)c2ccccc21
- activation [1]: -33.4% (inactive)
- Potency [3]: inactive
- Potency [5]: inactive

SMILES: CCn1cnc2c(Nc3cccc(Cl)c3)nc(N[C@@H]3CCCC[C@@H]3N)nc21
- Potency [1]: 6.01 µM (active)
- Potency [3]: inactive

SMILES: Oc1ccc2c3c1O[C@H]1c4[nH]c5ccccc5c4C[C@@]4(O)C(C2)N(CC2CC2)CCC314 (stereo partly drawn)
- activation [1]: -38.9% (inactive)
- Potency [3]: inactive

SMILES: C[N+]1(C)C2CCC1CC(OC(=O)c1c[nH]c3ccccc13)C2 (stereo not drawn)
- activation [1]: -13.4% (inactive)
- Potency [2]: inactive
- Potency [5]: inactive

SMILES: C[C@@H]1O[C@H](C[N+](C)(C)C)C[C@H]1O
- activation [1]: -7.38% (inactive)
- Potency [3]: inactive

SMILES: Cc1cc([C@@H]2CCCN2C)on1
- activation [1]: 4.82% (inactive)
- Potency [3]: inactive

SMILES: CC(C)NP(=O)(NC(C)C)OP(=O)(NC(C)C)NC(C)C
- activation [1]: -39% (inactive)
- Potency [3]: inactive
- Potency [5]: inactive

SMILES: CC12NC(Cc3ccccc31)c1ccccc12 (stereo not drawn)
- activation [1]: 6.02% (inactive)
- Potency [3]: inactive
- Potency [5]: inactive

SMILES: O=C1CC[C@@]2(O)C3Cc4ccc(O)c5c4C2(CCN3CC2CC2)[C@H]1O5 (stereo partly drawn)
- activation [1]: -10.4% (inactive)
- Potency [3]: inactive

SMILES: NCCc1ccc(S(=O)(=O)F)cc1
- activation [1]: -21.4% (inactive)
- Potency [3]: inactive

SMILES: NCCc1c[nH]c2ccccc12
- activation [1]: -5.39% (inactive)
- Potency [3]: inactive
- Potency [5]: inactive

SMILES: C[N+](C)(C)CC#CCN1CCCC1=O
- activation [1]: -31.7% (inactive)
- Potency [2]: inactive
- Potency [5]: inactive

SMILES: CC(C)(C)c1cc(C=C(C#N)C#N)cc(C(C)(C)C)c1O
- activation [1]: 6.66% (inactive)
- Potency [3]: inactive
- Potency [5]: inactive

SMILES: CN1CC[C@@]2(C)c3cc(OC(=O)Nc4ccccc4)ccc3N(C)[C@@H]12
- activation [1]: 26.7% (inactive)
- Potency [2]: inactive
- Potency [16]: inactive
- Potency [10]: 8.96 µM (active)
- Potency [17]: inactive and 7.98 µM (active)
- Potency [11]: inactive and 5.65 µM (active)
